Results as given in PubChem BioAssay (NCI).
This is part of a sample that, as a whole, favours compounds with a hit. Of some 83,000 tested, about 20% had one in any assay.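 Plates (96-well) were seeded with cells, treated with compound at one concentration, and incubated for 48 hours before percent growth was determined.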 A number with no mark means an inactive call. Activity calls are given as the source filed them. How the source made its calls: active means growth percent below 10; inactive means the rest.

Key:
Assay in all cases: NCI-60 one-dose screen, 48 h (100 = growth as untreated, 0 = no growth, -100 = all killed)
Details in all cases: 10 µM
SK-MEL-2 melanoma = system: SK-MEL-2 melanoma
EKVX NSCLC = system: EKVX NSCLC
UO-31 renal = system: UO-31 renal
TK-10 renal = system: TK-10 renal
ACHN renal = system: ACHN renal
CAKI-1 renal = system: CAKI-1 renal
A498 renal = system: A498 renal
CCRF-CEM leukemia = system: CCRF-CEM leukemia
MOLT-4 leukemia = system: MOLT-4 leukemia
SR leukemia = system: SR leukemia
RPMI-8226 leukemia = system: RPMI-8226 leukemia
OVCAR-8 ovarian = system: OVCAR-8 ovarian
OVCAR-5 ovarian = system: OVCAR-5 ovarian
OVCAR-4 ovarian = system: OVCAR-4 ovarian
SK-OV-3 ovarian = system: SK-OV-3 ovarian
IGROV1 ovarian = system: IGROV1 ovarian
OVCAR-3 ovarian = system: OVCAR-3 ovarian
HS 578T breast = system: HS 578T breast
NCI/ADR-RES ovarian = system: NCI/ADR-RES ovarian

| SMILES | growth (SK-MEL-2 melanoma) | growth (EKVX NSCLC) | growth (UO-31 renal) | growth (TK-10 renal) | growth (ACHN renal) | growth (CAKI-1 renal) | growth (A498 renal) | growth (CCRF-CEM leukemia) | growth (MOLT-4 leukemia) | growth (SR leukemia) | growth (RPMI-8226 leukemia) | growth (OVCAR-8 ovarian) | growth (OVCAR-5 ovarian) [%] | growth (OVCAR-4 ovarian) | growth (SK-OV-3 ovarian) | growth (IGROV1 ovarian) | growth (OVCAR-3 ovarian) | growth (HS 578T breast) | growth (NCI/ADR-RES ovarian) |
| --- | --- | --- | --- | --- | --- | --- | --- | --- | --- | --- | --- | --- | --- | --- | --- | --- | --- | --- | --- |
| c1ccc(C2CCCCC2)c(OCCCCCN2CCNCC2)c1 | 82% | 67.4% | 66.6% | 83.2% | 53.3% | 66.2% | 52.4% | 27.1% | 33.5% | -32.9% (active) | -14.6% (active) | 83.2% | 93.8 | 68.5% | 94.9% | 56.7% | 76.9% | 76% | 70% |
| O=S(=O)(NC1c2ccccc2Oc2ccccc21)c1ccccc1 | 94% | 102% | 81.9% | 86.4% | 84.5% | 90.1% | 92.2% | 61.8% | 88.1% | 58.3% | 94.1% | 88.8% | 101 | 88.6% | 99.6% | 97.3% | 97.6% |  | 90.9% |
| COc1ccc(-c2nnc(SC/C(=N\O)c3ccccc3)o2)cc1 | 102% | 95.8% | 97.1% | 107% | 101% | 95.1% | 80.8% | 88.9% | 80.4% | 100% | 88.8% | 107% | 108 | 104% | 87.9% |  | 99.1% | 94% | 91.2% |
| N#Cc1c2c([nH]c(=O)c1C(N)=O)CCCCC2 | 98.7% | 104% | 85.2% | 95.4% | 104% | 99.3% | 89.8% | 95% | 117% | 108% | 103% | 102% | 97.2 | 116% | 91.6% | 102% | 113% | 91.4% | 111% |
| O=C(Nc1cccc(Cl)c1)OCC(COC(=O)Nc1cccc(Cl)c1)(COC(=O)Nc1cccc(Cl)c1)[N+](=O)[O-] | 49.7% | 28.3% | 30.9% | 53.7% | 39.8% | 49.8% | 21.1% | 21.4% | 4.15% (active) | 22.4% | 19.5% | 44% | 89.1 | 30.8% | 64.8% | 42.3% | 20.6% | 52.1% | 35.4% |
| Cc1noc(C)c1-c1ccc2nc(NC(=O)[C@H]3CCN(C#N)C3)cn2c1 | 74.1% | 94% | 66.9% | 81.2% | 65.3% | 74.4% | 88.9% | 105% | 95.9% | 42.3% | 97.2% | 91.6% | 92.7 | 63.9% | 103% | 82.2% | 71.7% | 84.4% | 95.8% |
| CCOC(=S)Sc1ccc([N+](=O)[O-])cc1[N+](=O)[O-] | 91.4% | 98% | 78.1% | 94% | 60.4% | 29.9% | 88.2% | 14.4% | 48.5% | 18.3% | 11.9% | 93.3% | 99.2 | 113% | 97.1% | 99.2% | 62.2% | 98% | 102% |
| Cc1nc2cc(-n3c(-c4ccc(F)cc4)nc4ccccc4c3=O)ccc2n1Cc1ccccc1 | 31.8% | 55.9% | 35.7% | 30.5% | 3.65% (active) | 30.6% | -5.66% (active) | 65.9% | 34.7% | -7.66% (active) | 37.5% | 13% | 65.2 | -18.3% (active) | 58.8% |  | -18.7% (active) | 5.86% (active) | 6.09% (active) |
| CCOc1ccc(-n2cc(-c3ccc(N(C)C)cc3)[n+]3c2CCCCC3)cc1 | -7.29% (active) | 14.1% | 66.1% | 8.78% (active) | 22.2% | 60.9% | -10.2% (active) | 28.3% | 13.4% | 27.3% | 6.41% (active) | 12.2% | 40 | 9.15% (active) | -5.85% (active) |  | 21.8% | 28.5% | 92.8% |
| CCCCOCCOCCOCc1cc2c(cc1Br)OCO2 | 92% | 104% | 76.7% | 96.3% | 98.8% | 98.5% | -60.6% (active) | 99.8% | 92.3% | 100% | 99.2% | 97.8% | 95.5 | 105% | 96.5% | 89.6% | 111% |  | 111% |
| CCCCCCN=C(N)CCCCCCCCCCC(N)=NCCCCCC | 38.3% | 34.6% | 78.6% | 55.6% | 48.5% | 55.9% | 37% | 29.5% | 38.2% | 61.7% | 28.8% | 21.8% | 49.1 | 27.6% | 31.3% |  | 20% | 26.6% | 84% |
| COc1cccc(C(=O)N(c2ccc(F)c(F)c2)C(C(=O)NC(C)(C)C)c2cc3c(C)cc(C)cc3nc2Cl)c1 (stereo not given) | 77.1% | 54.5% | 48.5% | 70.5% | 59.4% | 42.9% | 59.8% | 53.8% | 43.8% | 67.6% | 42.9% | 84.1% | 86.5 | 48.7% | 75.5% | 77.2% | 60.3% | 79.8% | 73.2% |
| NC1CCC(Nc2nc(NCc3cc(Cl)ccc3O)c3ncn(C4CCCC4)c3n2)CC1 (stereo not given) | -73.7% (active) | -18.7% (active) | 1.65% (active) | -3.98% (active) | -5.98% (active) | 9.61% (active) | -67.1% (active) | -0.96% (active) | -15.5% (active) | -15.9% (active) | -25.1% (active) | 8.24% (active) | 17.3 | -6.96% (active) | 2.6% (active) | 1.62% (active) | -20.2% (active) |  | 26.3% |
| CCc1c(C(=O)NCc2c(O)ccc3cccc(O)c23)[nH]c(C)c1C(C)=O | 32.7% | 27.6% | 12.5% | 46.8% | 11.6% | 34.2% | 49.3% | 16.6% | 19.6% | 30.5% | 15.3% | 38.4% | 90.4 | 27.6% | 62.2% |  | 12.6% | 35% | 29.2% |
| CCCCCCCCCCCCc1ccc(C(=O)/C=C/C(=O)O)cc1 | 93.1% | 99.9% | 85.3% | 68.7% | 55.9% | 91.1% | 81.7% | -17.6% (active) | -15.1% (active) | -28.1% (active) | 6.04% (active) | 67.1% | 94.1 | 70.9% | 98.6% | 72.7% | 47% | 93.7% | 100% |
| O=[N+]([O-])c1ccc(Br)o1 | 94.4% | 101% | 90% | 96.4% | 100% | 98.3% | 102% | 114% | 106% | 108% | 106% | 108% | 95.4 | 122% | 104% | 101% | 111% | 113% | 99.5% |
| CCc1c(C)[nH]c(=O)c(C(N)=O)c1C#N | 96.3% | 103% | 93.5% | 91.9% | 102% | 96.3% | 105% | 99% | 107% | 91.7% | 105% | 104% | 109 | 115% | 100% | 107% | 116% | 95.5% | 119% |
